This is an account of results in PubChem BioAssay (NCATS).

Results filed as inconclusive are left out. A number with no mark means an inactive call. Calls follow the shape of the dose curve; as a rule, active = well fitted inhibition curve with a large enough effect; inconclusive = small, poorly fitted or top-dose-only effect; inactive = flat fitted curve, though single readings scatter.

The experiment deals with Lysine-specific demethylase 5B (Homo sapiens) (UniProt Q9UGL1). The experiment can be described thus: Optimization screen for KDM5B Histone Demethylases FDH coupled qHTS against the LOPAC library (AID 1347166). Also: 0% is about no effect. To be noted: KDM5B demethylation, FDH-coupled NADH fluorescence (FDH is formaldehyde dehydrogenase); series mostly up to 57.5 µM; activity, negative = inhibition: at the top concentration. Summed up: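 KDM5BDeltaAP (200nM final) in 50mM HEPES pH 7.5, 0.01% Tween-20 was preincubated with compound for 10 min at room temperature. A substrate mix of 12.5uM H3K4Me3, 25uM a-ketoglutarate, ascorbate, Fe2+, NAD+ and formaldehyde dehydrogenase was then added. NADH fluorescence (340/450 nm) was read initially and after 30 min.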
Chain of Lysine-specific demethylase 5B (Homo sapiens) (Q9UGL1 whole entry, looked up): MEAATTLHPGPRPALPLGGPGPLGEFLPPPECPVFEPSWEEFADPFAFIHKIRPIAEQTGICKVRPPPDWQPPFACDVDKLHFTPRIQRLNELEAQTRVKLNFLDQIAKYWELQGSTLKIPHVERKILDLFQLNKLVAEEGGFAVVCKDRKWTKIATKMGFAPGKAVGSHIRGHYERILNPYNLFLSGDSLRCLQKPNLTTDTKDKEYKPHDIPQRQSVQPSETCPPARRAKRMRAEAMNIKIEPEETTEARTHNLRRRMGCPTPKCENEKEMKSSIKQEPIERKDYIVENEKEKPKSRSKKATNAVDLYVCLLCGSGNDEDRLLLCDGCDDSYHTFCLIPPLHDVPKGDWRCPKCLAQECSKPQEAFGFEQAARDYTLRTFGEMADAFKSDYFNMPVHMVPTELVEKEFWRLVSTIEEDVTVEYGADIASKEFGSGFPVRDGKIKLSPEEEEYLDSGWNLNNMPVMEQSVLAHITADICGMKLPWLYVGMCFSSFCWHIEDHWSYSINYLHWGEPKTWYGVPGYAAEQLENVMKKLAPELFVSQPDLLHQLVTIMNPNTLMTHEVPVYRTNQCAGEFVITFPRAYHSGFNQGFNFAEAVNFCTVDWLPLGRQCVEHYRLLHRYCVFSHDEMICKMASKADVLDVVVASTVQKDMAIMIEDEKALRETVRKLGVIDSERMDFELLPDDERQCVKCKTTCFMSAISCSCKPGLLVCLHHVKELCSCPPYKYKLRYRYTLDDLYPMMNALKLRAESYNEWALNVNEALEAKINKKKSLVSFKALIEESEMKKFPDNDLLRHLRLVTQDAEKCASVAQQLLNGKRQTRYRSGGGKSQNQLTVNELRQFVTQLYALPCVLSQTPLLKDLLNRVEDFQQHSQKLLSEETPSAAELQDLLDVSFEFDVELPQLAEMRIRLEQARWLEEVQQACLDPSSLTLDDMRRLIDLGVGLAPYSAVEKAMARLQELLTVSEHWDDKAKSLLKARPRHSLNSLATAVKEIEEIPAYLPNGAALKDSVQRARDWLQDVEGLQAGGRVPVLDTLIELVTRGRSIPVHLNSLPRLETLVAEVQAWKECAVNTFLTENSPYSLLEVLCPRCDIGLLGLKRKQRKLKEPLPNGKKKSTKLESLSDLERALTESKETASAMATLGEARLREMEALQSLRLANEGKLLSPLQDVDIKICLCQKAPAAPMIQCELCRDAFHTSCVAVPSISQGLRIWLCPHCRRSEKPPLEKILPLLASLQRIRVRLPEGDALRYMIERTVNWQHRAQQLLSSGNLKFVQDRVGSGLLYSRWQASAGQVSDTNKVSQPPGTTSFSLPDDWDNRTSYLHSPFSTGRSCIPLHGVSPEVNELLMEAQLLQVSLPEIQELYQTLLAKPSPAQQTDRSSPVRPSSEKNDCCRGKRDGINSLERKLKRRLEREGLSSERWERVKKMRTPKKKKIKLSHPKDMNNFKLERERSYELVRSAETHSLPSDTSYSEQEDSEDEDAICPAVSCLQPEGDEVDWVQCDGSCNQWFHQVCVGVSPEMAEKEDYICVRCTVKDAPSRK
For `C[N+]1(C)CCc2cc3c(cc2[C@H]1[C@@H]1OC(=O)c2c1ccc1c2OCO1)OCO3`, the “activity, negative = inhibition” value was -1.28%.
On to `C[C@@H]1[C@@H]2Cc3ccc(O)cc3[C@@]1(C)CCN2CC1CC1`, for which the “activity, negative = inhibition” value is -5.68%.
Then `CCCC[N+]1(C)C2CC(OC(=O)[C@H](CO)c3ccccc3)CC1C1OC12` (some centres not stated), with -5.22%; and `C[N+]1(C)C2CCC1CC(OC(=O)c1c[nH]c3ccccc13)C2` (configuration not stated), with -18.2%; and `C=CCN1C[C@@H](C)N([C@H](c2ccc(C(=O)N(CC)CC)cc2)c2cccc(OC)c2)C[C@@H]1C`, with -3.11%.
Then `NC(=O)COc1c(F)cc(SCCNS(=O)(=O)c2ccccc2)cc1F`, with 1.41%; and `Oc1ccc2c3c1O[C@H]1c4oc5ccccc5c4C[C@@]4(O)C(C2)N(CC2CC2)CCC314` (some centres not stated), with -6.3%.
The result for `CCCN1CCc2cc(O)cc3c2[C@H]1Cc1ccc(O)c(O)c1-3` reads -9.62%; that for `COc1cc(CC(C)N)c(OC)cc1I` (configuration not stated), -8.43%; that for `CC12NC(Cc3ccccc31)c1ccccc12` (configuration not stated), -3.5%.
As for `C/C(O)=C(\C#N)C(=O)Nc1cc(Br)ccc1Br`, the “activity, negative = inhibition” value was 2.28%.
Then `CN1CCc2cccc(Cl)c2CC1`, with -4%; and `C[C@H](N)CN1CCc2ccc(Br)cc21`, with -16%.
The result for `CC(C)(C)c1o[nH]c(=O)c1CC(N)C(=O)O` (configuration not stated) reads -1.02%.
Then `CCCCCCC(C)(C)c1ccc([C@@H]2C[C@H](O)CC[C@H]2CCCO)c(O)c1`, with -13.4%; and `Cc1cc([C@@H]2CCCN2C)on1`, with -5.97%.
`C=CCN1CC[C@]23c4c5ccc(O)c4O[C@@H]2/C(=N/N=C2\CC[C@@]4(O)C6Cc7ccc(O)c8c7[C@@]4(CCN6CC=C)[C@@H]2O8)CC[C@@]3(O)C1C5`: the “activity, negative = inhibition” value was -20.9%.
